{"source": "PubChem BioAssay AID651814", "about": "(National Center for Advancing Translational Sciences (NCATS), 2012)", "note": "Among all 2,100 compounds or so, about 590 (28%) were called active. Roughly 42% stayed inconclusive and do not appear here. Calls come from the whole dose curve; as a rule, active = well fitted inhibition curve with a large enough effect; inconclusive = small, poorly fitted or top-dose-only effect; inactive = flat fitted curve, though single readings scatter. The list shows a part of the results. Potency is the fitted concentration of half-maximal effect.", "data": [{"target": "DNA dC->dU-editing enzyme APOBEC-3F (Homo sapiens) (UniProt Q8IUX4)", "sequence (Q8IUX4 whole entry, looked up)": "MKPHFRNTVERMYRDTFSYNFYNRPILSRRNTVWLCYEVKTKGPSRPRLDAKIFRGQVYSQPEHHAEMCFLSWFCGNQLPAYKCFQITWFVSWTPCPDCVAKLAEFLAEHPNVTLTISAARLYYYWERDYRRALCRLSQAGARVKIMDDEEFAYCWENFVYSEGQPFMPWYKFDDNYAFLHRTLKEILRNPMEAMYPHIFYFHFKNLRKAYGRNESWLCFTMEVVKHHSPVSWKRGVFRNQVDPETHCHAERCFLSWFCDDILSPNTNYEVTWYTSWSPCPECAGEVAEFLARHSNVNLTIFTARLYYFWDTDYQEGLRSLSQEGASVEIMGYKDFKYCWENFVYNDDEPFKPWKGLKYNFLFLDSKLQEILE", "assay": "qHTS for inhibitors of Vif-A3F interactions: Cherry picks; note: nearly all actives have a fitted effect of over 70% in size;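 for max response: % of control where 0% means no effect; active compounds raise eYFP fluorescence by blocking Vif-driven A3F loss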", "conditions": "HeLa A3F-eYFP + Vif (tagged APOBEC3F with the HIV-1 protein that degrades it), eYFP fluorescence, 24 h", "summary_of_the_method": "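Read-out: yellow fluorescence (ex 488 nm, em 500-530 nm) by laser-scanning cytometer after 24 h compound exposure, several concentrations, at 37 deg C. Cells: HeLa line stably co-expressing Vif and C-terminally eYFP-tagged A3F; MG132 served as positive control.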", "values": [{"smiles": "Cc1cc(-c2ccccc2)nc(N/N=C/c2ccccc2F)n1", "max response": "-4.11% (inactive)"}, {"smiles": "N#C/C(=C/c1ccc(N2CCCCCC2)o1)c1cccc(F)c1", "max response": "-26.2% (inactive)"}, {"smiles": "Cc1nc(-c2ccc(Cl)cc2)sc1C(=O)NN", "max response": "-25% (inactive)"}, {"smiles": "CN(C)c1ccc(C=C2SC(=S)NC2=O)cc1", "Potency": "17.7 µM (active)"}, {"smiles": "C=CCN1C=CC(=CC=C(C#N)C#N)C=C1", "Potency": "11.2 µM (active)"}, {"smiles": "CN(C)c1ccc(/C=C/c2ccnc3c(N)cccc23)cc1", "Potency": "16.4 µM (active)"}, {"smiles": "S=c1[nH]nc(-c2cccnc2)n1/N=C/C(Cl)=C\\c1ccccc1", "max response": "-29.6% (inactive)"}, {"smiles": "CCCN1C(=O)/C(=C/C=C2\\N(CC)c3ccccc3C2(C)C)SC1=S", "Potency": "1.77 µM (active)"}, {"smiles": "Cc1cc(C)c(S(=O)(=O)N2CCCCC2CCNC(=O)C(=O)NCc2ccco2)c(C)c1", "note": "(stereo not drawn)", "max response": "-24.9% (inactive)"}, {"smiles": "O=C1S/C(=C\\c2ccc(N3CCOCC3)o2)C(=O)N1c1ccccc1", "Potency": "3.53 µM (active)"}, {"smiles": "Cc1cc(N2CCN(C)CC2)ccc1NC(=O)c1c2c(nc3ccccc13)CCN(Cc1ccccc1)C2", "max response": "-29.2% (inactive)"}, {"smiles": "CC(=O)c1c(C)[nH]c(C(=O)Nc2ccc(Cl)cc2F)c1C", "max response": "-17.7% (inactive)"}, {"smiles": "COC(=O)[C@@]1(Cc2ccccc2)[C@@H]2C(=CC(=O)[C@H]2CC(=O)C(=O)N(C)C)CN1C(=O)c1ccccc1", "max response": "-26.2% (inactive)"}, {"smiles": "NC(=S)N/N=C/c1ccccc1OC(=O)/C=C/c1ccccc1", "max response": "-3.11% (inactive)"}, {"smiles": "N#CCSc1ccccc1NC(=O)COc1ccc(-c2nnco2)cc1", "Potency": "17.7 µM (active)"}, {"smiles": "CN(C)c1ccc(/C=C/c2ccnc3c(Cl)cccc23)cc1", "Potency": "4.11 µM (active)"}, {"smiles": "COc1cc(/C=C(\\C#N)c2nc3ccccc3[nH]2)ccc1OCc1ccccc1F", "Potency": "18.4 µM (active)"}, {"smiles": "CCCCN(C(=O)c1ccc([N+](=O)[O-])s1)c1c(N)n(CCCC)c(=O)[nH]c1=O", "max response": "3.55% (inactive)"}, {"smiles": "COc1ccc(-c2cc(-c3nnc(COC(=O)c4ccncc4)o3)c3ccccc3n2)cc1OC", "max response": "2.21% (inactive)"}, {"smiles": "CCCCN(C)CC(O)Cn1cc(/C=C/C(=O)c2cccs2)c2ccccc21", "note": "(stereo not drawn)", "Potency": "20.6 µM (active)"}, {"smiles": "CCCC(=O)NC(c1ccc(OC)cc1)c1c(O)ccc2ccccc12", "note": "(stereo not drawn)", "max response": "-21% (inactive)"}, {"smiles": "CCCN(CCC)c1ccc(/C=C/c2ccnc3ccccc23)cc1", "Potency": "7.31 µM (active)"}, {"smiles": "N#C/C=C/N1CCN(C(=O)c2ccco2)CC1", "max response": "0.169% (inactive)"}, {"smiles": "N#Cc1c(C(F)(F)F)cc(-c2cccs2)nc1SCC(=O)Nc1cccc(C(F)(F)F)c1", "Potency": "18.4 µM (active)"}, {"smiles": "COc1cccc(N2CC(O)=C(c3nc4ccccc4s3)C2=N)c1", "Potency": "5.59 µM (active)"}, {"smiles": "COc1ccc(Nc2nc(C)nc3sc4c(c23)CCC4)cc1O", "max response": "-29.4% (inactive)"}, {"smiles": "CN1/C(=C/C=C(/C#N)C(N)=O)C(C)(C)c2ccccc21", "Potency": "6.27 µM (active)"}, {"smiles": "CC(=O)Nc1ccc(S(=O)(=O)Nc2nc3ccccc3nc2Nc2ccc3ccccc3c2)cc1", "max response": "0.168% (inactive)"}, {"smiles": "O=C(NC1CCCCC1)c1cccc2c1C(=O)c1ccc(N3CCC(Cc4ccccc4)CC3)cc1S2(=O)=O", "Potency": "12.5 µM (active)"}, {"smiles": "CN(/N=C/c1ccc(-c2ccc([N+](=O)[O-])cc2)o1)c1ccccc1", "Potency": "0.731 µM (active)"}, {"smiles": "OCC[n+]1ccc(/C=C/c2c[nH]c3ccccc23)cc1", "Potency": "8.2 µM (active)"}, {"smiles": "Cc1ccc(Cc2c(C3CCCCC3)nc3ccc(C)cn23)cc1", "max response": "-5.74% (inactive)"}, {"smiles": "CCCCOc1ccc(/C=C/C2=CC(C)(C)NC(=S)N2)cc1OCC", "max response": "-3.97% (inactive)"}, {"smiles": "CCc1ccc(NC(=O)c2sc3nc(C)c(C(=O)Nc4ccc(C)cc4C)c(-c4ccco4)c3c2N)cc1", "Potency": "23.1 µM (active)"}, {"smiles": "CCCN1C(=O)S/C(=C/c2ccc(N3CCOCC3)o2)C1=O", "Potency": "2.8 µM (active)"}, {"smiles": "Cc1cc(OCC(=O)Nc2nnc(C3CC3)s2)ccc1Cl", "max response": "2.35% (inactive)"}, {"smiles": "FC(F)(F)c1ccccc1NC(=S)NN=C1CCCCCC1", "max response": "0.807% (inactive)"}, {"smiles": "O=C(Nc1ccc(Cl)cn1)c1cccc(S(=O)(=O)N2CCCCCC2)c1", "max response": "-1% (inactive)"}, {"smiles": "CC(NC(=O)/C(C#N)=C/c1ccc([N+](=O)[O-])o1)c1ccccc1", "note": "(stereo not drawn)", "Potency": "7.31 µM (active)"}, {"smiles": "CC[n+]1c(/C=C/Nc2ccccc2)oc2ccc(OC)cc21", "Potency": "20.6 µM (active)"}, {"smiles": "COc1cc(OC)c(/C=C/c2ccc3ccccc3[n+]2C)c(OC)c1", "Potency": "5.17 µM (active)"}, {"smiles": "CCSC1=N/C(=C\\C=C2/Oc3ccccc3N2CC)C(=O)S1", "Potency": "20.6 µM (active)"}, {"smiles": "CCS(=O)(=O)C1=NN2C(=N)/C(=C\\c3ccc(SCc4ccco4)o3)C(=O)N=C2S1", "max response": "-0.189% (inactive)"}, {"smiles": "CCN(CC)c1ccc(/C=C/c2ccnc3ccccc23)cc1", "Potency": "6.51 µM (active)"}, {"smiles": "Cc1sc(NC(=O)c2sc3nc4c(C)cccc4cc3c2N)c(C#N)c1C", "Potency": "17.7 µM (active)"}, {"smiles": "C=C(C)CNC(=S)NNC(=O)c1ccco1", "max response": "4.89% (inactive)"}, {"smiles": "N=C1S/C(=C\\c2ccc(-c3cccc(Cl)c3)o2)C(=O)N1c1nccs1", "Potency": "18.4 µM (active)"}, {"smiles": "Cc1ccc(NC(=O)c2ccc(NCc3ccco3)c([N+](=O)[O-])c2)cc1Cl", "Potency": "16.4 µM (active)"}, {"smiles": "Cc1ccccc1NC(=O)c1sc2nc3c(c(-c4ccco4)c2c1N)CCC3", "max response": "-22.7% (inactive)"}, {"smiles": "Cc1cc([N+](=O)[O-])ccc1-c1ccc(/C=N/NC(=O)c2ccc(Br)o2)o1", "Potency": "18.4 µM (active)"}, {"smiles": "O=C1OC(/C(=C\\Nc2cc(Cl)ccc2O)[N+](=O)[O-])c2ccccc21", "note": "(stereo not drawn)", "max response": "-13.5% (inactive)"}, {"smiles": "Cc1ccc(C2C(C(=O)c3cccs3)=C(O)C(=O)N2c2nnc(C)s2)cc1", "note": "(stereo not drawn)", "Potency": "19.8 µM (active)"}, {"smiles": "N#CC(C(=O)NCc1ccccc1)c1nc2ccccc2nc1N1CCCC1", "note": "(stereo not drawn)", "max response": "-25.3% (inactive)"}, {"smiles": "O=C(Nc1ccc(N2CCOCC2)cc1)c1cccc2ccccc12", "max response": "-29.2% (inactive)"}, {"smiles": "CCNC(=S)N/N=C(\\C)c1ccc(N2CCOCC2)cc1", "max response": "-0.726% (inactive)"}, {"smiles": "CCn1c(SCC(=O)Nc2cccc(O)c2)nc2c1c(=O)n(C)c(=O)n2C", "max response": "0.997% (inactive)"}, {"smiles": "Cc1cc(C)cc(NC(=S)NC(=O)C2CC2)c1", "max response": "-4.35% (inactive)"}, {"smiles": "CCOc1ccc(Br)cc1C1C(C(=O)OC)=C(N)Oc2cc(N(C)C)ccc21", "note": "(stereo not drawn)", "max response": "-21.7% (inactive)"}]}]}
